The source of these data is PubChem BioAssay (EPA / NIEHS).

Where “and” joins values, the source holds several entries; their conditions need not be identical. Equal entries are not always repeated. More than one record can exist for a structure, and the calls need not agree. Calls of active or inactive are those of the source. Rule for the calls: active = hit-call score of the fitted dose curve at least 0.9, where 1 is the maximum; inactive = score below 0.9.

Read-out in the test: UDP glucuronosyltransferase (UGT1A6), UGT1A6 (gene 54578)
In words: LTEA_HepaRG_UGT1A6: Life Technologies and Expression Analysis (LTEA) Assay for UDP glucuronosyltransferase (UGT1A6) using HepaRG (AID 2283539). As to conditions: mRNA level, 48 h; actives raise or lower the signal. As for the experimental part:
LTEA_HepaRG is a cell based, multiplexed-readout assay that uses HepaRG, a human liver cell line, with measurements taken at 48 hours after chemical dosing on a 96-well plate.LTEA_HepaRG_UGT1A6 is one of 102 assay component(s) measured in the LTEA HepaRG cell culture assay. It is a marker of NR mediated metabolism.Data from the assay component LTEA_HepaRG_UGT1A6 was analyzed into 1 endpoint. This assay endpoint, LTEA_HepaRG_UGT1A6, was analyzed with bidirectional fitting relative to DMSO as the negative control and baseline of activity. Using a type of inducible reporter, measures of mRNA induction for gain or loss-of-signal activity can be used to understand regulation of transcription factor activity. To generalize the intended target to other relatable targets, this assay endpoint is annotated to the transferase intended target family, where the subfamily is glucuronosyltransferase.
A total of 1060 chemcials from the ToxCast library were tested in eight-point concentration-response experiments. Cell culture and cytotoxicity assays were conducted at Thermo Fisher Scientific's Custom Services facility (Madison, WI). A single lot of human HepaRG cells (Thermo Fisher Scientific, Frederick, MD) was used for the cell culture experiments. 96-well format collagen type I coated plates of human HepaRG cells were prepared using established methods. Briefly, cryopreserved HepaRG cells were thawed, plated at a density of approximately 100,000 cells/well in HepaRG Thaw, Plate, and General Purpose media (HPRG770, Thermo Fisher Scientific), and incubated for 48 hours. 0.5% DMSO was selected as vehicle control to balance the requisite need of DMSO in HepaRG cultures to maintain differentiation (for example, baseline metabolism, proportions of hepatocytes vs. cholangiocytes), while enabling further hepatic receptor pathway activation (for example, PXR and CAR) in response to chemical exposure. 48 hours after plating, the culture medium was replaced with HepaRG Serum-Free Incudtion Media. Cells were exposed to each test chemical in duplicate and maintained in CO2 incubators for another 48 hours. Chemical plates were thawed to room temperature and 200x concentrations of treatment groups were prepared. 8-point conentration-reponse curves were made with the highest exposure at 100 uM, followed by half-log dilutions, all in 0.5% DMSO. Each test plate contained variouse controls, induction positive controls (1mM phenobarbital), cytotoxicity positive controls ([…] aflatoxin B1), vehicle controls (0.5% DMSO), and total lysis controls (0.5% DMSO). Cell morphology images were taken using an Essen IncuCyte FLR automated microscope, with six 96-well plates imaged in about 24 minutes. Images were captured and exported and JPEG files. Spent culture media was transfered to black-well plates for the LDH assay, and remaining media was sorted at -80 C for later use. Cells were treated with RLT buffer and frozen until shipped for gene expression analysis. Total RNA was isolated from the cell suspension in 75 uL of Buffer RLT (Qiagen, Germantown, MD 20874) by Quintiles/Expression Analysis (Durham, NC) using a custom isolation procedure. Total RNA from each plate well was transferred to a preamplification plate. Fluidigm's 96.96 Dynamic ArrayTM (Fluidigm, Amsterdam, the Netherlands) technology was used for gene expression analyses by quantitative reverse transcription polymerase chain reaction (qRT-PCR, performed by Quintiles/Expression Analysis, Durham, NC)89. Standard TaqManTM Assays (Applied Biosystems/ThermoFisher Scientific, Foster City, CA) were used to assess the expression of 93 genes selected based on their selectivity and sensitivity to important hepatic receptors known to be modulated by environmental chemicals; importance in human hepatocyte functionality; and hepatotoxicity. […]
For `CC(C)(C)C(O)/C(=C\c1ccc(Cl)cc1Cl)n1cncn1` (stereo not given), the AC50 was 36.4 µM (active).

With `COP(=O)(OC)OC=C(Cl)Cl`, the compound was called inactive.

Take `CCCN(CCC)c1c([N+](=O)[O-])cc(C(F)(F)F)cc1[N+](=O)[O-]`: the result was inactive.

In the case of `C[C@H]1[C@H](c2ccc(Cl)cc2)SC(=O)N1C(=O)NC1CCCCC1`, the AC50 is 78.8 µM (active).

In the case of `CNC(=O)Oc1ccccc1OC(C)C`, the compound was called inactive.

As to `CN1CSC(=S)N(C)C1`, the call was inactive.

For `O=[N+]([O-])c1c(Cl)c(Cl)c(Cl)c(Cl)c1Cl`, the compound was classed as inactive.

Take `C#CCN1C(=O)COc2cc(F)c(N3C(=O)C4=C(CCCC4)C3=O)cc21`: the compound was called inactive.

As to `COc1nn(CSP(=S)(OC)OC)c(=O)s1`, the result was inactive.

Regarding `O=C(Nc1ccccc1)Nc1cnns1`, the half-maximal activity concentration (AC50) is 77.9 µM (active).

For the compound `CC1(C)C(C=C(Cl)Cl)C1C(=O)OC(C#N)c1ccc(F)c(Oc2ccccc2)c1` (stereo not given), the compound was classed as inactive.

Take `Oc1cc(Cl)ccc1Oc1ccc(Cl)cc1Cl`: the compound was classed as inactive and the AC50 was 51 µM (active).

On to `O=C(O)CCCOc1ccc(Cl)cc1Cl`, for which the result was inactive.

With `CCOC1Oc2ccc(OS(C)(=O)=O)cc2C1(C)C` (stereo not given), the AC50 is 85.4 µM (active).

In the case of `CC[C@H](C)[C@H]1O[C@]2(C=C[C@@H]1C)C[C@@H]1C[C@@H](C/C=C(\C)[C@@H](O[C@H]3C[C@H](OC)[C@@H](O[C@H]4C[C@H](OC)[C@@H](O)[C@H](C)O4)[C@H](C)O3)[C@@H](C)/C=C/C=C3\CO[C@@H]4[C@H](O)C(C)=C[C@@H](C(=O)O1)[C@]34O)O2` (tested in a mixture with another compound), the AC50 was 18.6 µM (active).

For the compound `O=S1OCC2C(CO1)C1(Cl)C(Cl)=C(Cl)C2(Cl)C1(Cl)Cl` (stereo not given), the outcome was inactive.

Consider `CCC(C)Nc1c([N+](=O)[O-])cc(C(C)(C)C)cc1[N+](=O)[O-]` (stereo not given), for which the compound was classed as inactive.

Consider `CC1(c2ccc(Oc3ccccc3)cc2)OC(=O)N(Nc2ccccc2)C1=O` (stereo not given), for which the AC50 was 50.2 µM (active).

Take `O=C(O)C(F)(F)C(F)(F)C(F)(F)C(F)(F)C(F)(F)C(F)(F)C(F)(F)F`: the compound was classed as inactive.

For `CNC(=O)Oc1cccc(N=CN(C)C)c1`, the outcome was inactive.

For the compound `CCC(C)(NC(=O)c1cc(Cl)c(C)c(Cl)c1)C(=O)CCl` (stereo not given), the half-maximal activity concentration (AC50) is 80.3 µM (active).

Take `CNC(=O)CSP(=S)(OC)OC`: the compound was called inactive.

Turning to `CC(C)OC(=O)Nc1cccc(Cl)c1`, the result was inactive.

On to `COP(=S)(OC)Oc1ccc([N+](=O)[O-])cc1`, for which the call was inactive.

Take `Cc1[nH]c(=O)n(C(C)(C)C)c(=O)c1Cl`: the compound was called inactive.

Turning to `CC(C)(C)C(O)C(Oc1ccc(Cl)cc1)n1cncn1` (stereo not given), the concentration at half-maximal activity (AC50) was 0.381 µM (active) and the result was inactive.

`N#Cc1c(Cl)c(Cl)c(Cl)c(C#N)c1Cl`: the compound was classed as inactive.

`OCCOc1ccccc1`: the call was inactive.

In the case of `CCc1ccc(C(=O)NN(C(=O)c2cc(C)cc(C)c2)C(C)(C)C)cc1`, the compound was classed as inactive.

With `CNC(=O)/C=C(\C)OP(=O)(OC)OC`, the result was inactive.

`O=[N+]([O-])/N=C1\NCCN1Cc1ccc(Cl)nc1`: the compound was classed as inactive.

For `Clc1ccccc1-c1nnc(-c2ccccc2Cl)nn1`, the outcome was inactive.

With `Oc1ccc(Cl)cc1Cc1ccccc1`, the outcome was inactive and the AC50 was 81.1 µM (active).

On to `ClC1C(Cl)C(Cl)C(Cl)C(Cl)C1Cl` (stereo not given), for which the compound was classed as inactive.

As for `COP(=S)(OC)Oc1ccc(SC)c(C)c1`, the compound was classed as inactive.

Take `O=S(=O)(O)C(F)(F)C(F)(F)C(F)(F)C(F)(F)C(F)(F)C(F)(F)C(F)(F)C(F)(F)F`: the call was inactive; the AC50 was 89.2 µM (active) and 47 µM (active).

Usually AC50 stands for the concentration at which the activity in the assay is half-maximal.
